RXFP1 agonist = qHTS Assay for Agonists of the Relaxin Receptor RXFP1; HEK293T-RXFP1 cAMP TR-FRET, 30 min; response scale: percent of porcine relaxin response, buffer zero; actives 0.3% (n = 370,000); Relaxin receptor 1 (Homo sapiens), Q9HBX9; Potency, µM (series often up to 57.5 µM), for inactives: top-dose activation, most hits filed as activators; also: potency is read from the fitted curve at half-maximal effect; % is scaled to controls: 0 for no effect and ±100 for the full control effect; nearly all actives have a fitted effect of over 60% in size
Target sequence (Q9HBX9 whole entry, looked up): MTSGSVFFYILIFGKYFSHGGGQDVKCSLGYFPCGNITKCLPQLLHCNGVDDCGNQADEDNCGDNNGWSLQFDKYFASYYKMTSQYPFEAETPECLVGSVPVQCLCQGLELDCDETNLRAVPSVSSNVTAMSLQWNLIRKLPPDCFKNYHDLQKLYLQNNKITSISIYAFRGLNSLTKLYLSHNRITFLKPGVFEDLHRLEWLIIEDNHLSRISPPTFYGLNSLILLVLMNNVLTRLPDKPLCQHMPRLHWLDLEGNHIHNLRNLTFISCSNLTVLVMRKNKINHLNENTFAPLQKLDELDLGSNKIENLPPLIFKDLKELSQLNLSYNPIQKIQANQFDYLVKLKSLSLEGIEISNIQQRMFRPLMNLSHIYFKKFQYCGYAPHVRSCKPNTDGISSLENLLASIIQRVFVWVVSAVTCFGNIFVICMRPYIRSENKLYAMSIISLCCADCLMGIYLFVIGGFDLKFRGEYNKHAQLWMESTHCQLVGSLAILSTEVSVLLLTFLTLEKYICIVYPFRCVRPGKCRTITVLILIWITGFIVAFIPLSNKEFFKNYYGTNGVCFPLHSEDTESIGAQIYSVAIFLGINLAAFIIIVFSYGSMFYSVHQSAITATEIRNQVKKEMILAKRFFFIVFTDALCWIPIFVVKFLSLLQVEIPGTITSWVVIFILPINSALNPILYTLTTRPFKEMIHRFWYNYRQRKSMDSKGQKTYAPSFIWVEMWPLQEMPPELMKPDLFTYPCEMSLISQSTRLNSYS
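HEK293 cells stably expressing RXFP1, treated 30 min at 37C with compounds plus PDE4 inhibitor Ro 20174; cAMP measured by HTRF TR-FRET. Normalized to buffer and 29 nM porcine relaxin; EC50 by Hill fit.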
gsp antag = qHTS for Antagonists of gsp, the Etiologic Mutation Responsible for Fibrous Dysplasia/McCune-Albright Syndrome: qHTS; gsp-mutant cells, cAMP HTRF, 30 min; Potency, µM (doses to about 76.9 µM), inactives show at the highest dose activity change, negative = inhibition, usual class: inhibitors; actives 0.4% (n = 340,000); calls by dose curve; cell line not stated here;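 also: intracellular cAMP measured with PDE inhibitor Ro 20-1724 present during compound exposure; potency is read from the fitted curve at half-maximal effect; % is scaled to controls: 0 for no effect and ±100 for the full control effect; nearly all actives have a fitted effect of over 65% in size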
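Measurement of cellular cAMP by homogeneous time-resolved fluorescence following a 30 min compound exposure at 37C. The PDE inhibitor […] was present throughout; the assay buffer was DPBS with 0.05% BSA and 0.005% Tween 20.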
S-ASM inh = Inhibitors of Secretory Acid Sphingomyelinase (S-ASM): qHTS | Sphingomyelin phosphodiesterase (Homo sapiens), P17405 | placental ASM, HMU-PC fluorogenic substrate, 60 min | Potency, µM (doses to about 57.5 µM), without a hit: at the highest dose activity change, negative = inhibition, usual class: inhibitors | actives 0.006% (n = 340,000) | AID 504937, 2011; also: potency is read from the fitted curve at half-maximal effect
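Fluorescence read-out (Ex 386 nm, Em 447 nm) after stopping the reaction at pH 10. Enzyme: ASM from human placenta; substrate HMU-PC0, 9 uM final; 60 min, 37 °C. Compound preincubation 10 min, ambient temperature.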
gsp agonist = qHTS for Agonist of gsp, the Etiologic Mutation Responsible for Fibrous Dysplasia/McCune-Albright Syndrome: qHTS; Potency, µM (top dose mostly 76.9 µM), for the others: at the highest dose activation (cAMP increase), hits mostly activators; actives 0.13% (n = 340,000); gsp mutant cells, cAMP HTRF, 30 min; AID 624287, 2012; active = well fitted activation curve with a large enough effect; inconclusive = small, poorly fitted or top-dose-only effect, or another doubt; inactive = no such curve, though single readings can be large or run the other way; cell line not stated here;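 also: phosphodiesterase inhibitor Ro 20-1724 added with compounds to block cAMP breakdown; potency is read from the fitted curve at half-maximal effect; nearly all actives have a fitted effect of over 60% in size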
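Cells in DMEM/10% FBS with G418 were pretreated with compounds in DMSO plus […] (300 uM stock) for 30 min at 37C. cAMP was measured by HTRF (cAMP-d2 plus anti-cAMP antibody-K) after 30 min at room temperature.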
Integrin act MD = qHTS for Activators of Integrin-Mediated Alleviation for Muscular Dystrophy. alpha7betagal myoblasts, beta-gal FDG fluorescence, 48 h. Potency, µM (doses to about 38.3 µM), without a hit: at the top dose activation, actives largely listed as activators. actives 0.064% (n = 350,000). AID 624291, 2012;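 also: potency is read from the fitted curve at half-maximal effect; 100% = response of the positive control SU9516; nearly all actives have a fitted effect of over 60% in size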
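alpha7betagal+/- myoblasts (passage 13, 250/well) treated 48 h at 37C with compounds at 1:260 dilution of DMSO stock. Lysed, then beta-galactosidase activity read as FDG fluorescence (ex 480/em 540) after 30 min, with pre-read for autofluorescence.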
RXFP1 antag = qHTS Assay for Antagonists of the Relaxin Receptor RXFP1; actives 0.59% (n = 350,000); HEK293-RXFP1, relaxin-stimulated cAMP HTRF, 30 min; stronger effect = lower value; AID 1259400, 2018; activity change, negative = inhibition, % at 57.5 µM; Relaxin receptor 1 (Homo sapiens), Q9HBX9;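 active = activity change of -60% or lower, but not beyond a set lower limit; inconclusive = change between -60% and -40%, or beyond the set limit; inactive = change above -40%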; also: % is scaled to controls: 0 for no effect and ±100 for the full control effect
Numbers without * were called inactive; ? = inconclusive; . = no result shown; [ ] = remark or other dose. Sampled rows, rich in hits. Any-hit rate of the full collection: about 1.1%. Unless noted, calls follow the shape of the dose curve; as a rule, active = well fitted curve in the direction sought with a large enough effect; inconclusive = small, poorly fitted or top-dose-only effect, or another doubt; inactive = no such curve, though single readings can be large; an effect the other way counts as inactive or inconclusive.

SMILES	RXFP1 agonist	gsp antag	S-ASM inh	gsp agonist	Integrin act MD	RXFP1 antag
CN1CCC(N(C)c2ncnc3ccc(Br)cc23)CC1	13.7%	-0.2%	1.4%	31.6µM*	6.0%	2.6
CCN(CC)C(=O)N[C@@H]1C=C2c3cccc4[nH]cc(c34)C[C@@H]2N(C)C1	.	.	.	.	.	-16.4
CC(=O)Nc1ccccc1C(=O)OCc1cccc(F)c1	3.7%	11.4%	2.1%	8.8%[15.4 µM]	3.0%	-3.4
Clc1cccc(CNCCc2c[nH]c3ccccc23)c1	1.1%	13.2%	-2.5%	8.2%[15.4 µM]	?	-84.1*
CN1CC[C@]23c4c5ccc(O)c4OC2C(O)CCC3[C@H]1C5 (stereo partly specified)	.	.	.	.	.	15.7
C[n+]1c2ccccc2nc2ccc(NCCO)cc21	16.7%	?	-27.2%	?	-13.2%	-38.5
CC(=O)c1ccc2c(c1)C1C(Cl)C(Sc3ccccc3[N+](=O)[O-])CC1C(c1ccccc1[N+](=O)[O-])N2 (stereo unspecified)	-2.3%	-7.9%	-13.0%	-7.1%	2.4%	-26.8
Oc1c(Cl)cccc1Cc1cc(Cl)cc(Cl)c1O	.	-12.7%	-6.8%	3.7%	-4.6%	-109.6*
C=C(C)C(Cc1c(OC)ccc(C(=O)/C=C/c2ccc(O)cc2)c1O)OO (stereo unspecified)	.	25.1µM*	?	.	-35.9%	.
O=C(O)c1sc2cc(Cl)ccc2c1Cl	14.1µM*	.	.	.	.	.
O=[N+]([O-])c1c(Cl)c(Cl)cc(Cl)c1Cl	.	.	.	.	.	11.9
Cc1cccc(NP(=O)(Oc2ccccc2)Oc2ccccc2)c1C	0.5%	-30.9%	-4.7%	-0.8%[15.4 µM]	0.0%	-64.3*
C[C@H]1[C@@H]2Cc3ccc(O)cc3[C@]1(C)CCN2C	.	.	.	.	.	10.8
C#C[C@]1(O)CC[C@H]2[C@@H]3CCC4=Cc5nc6nc7ccccc7n6cc5C[C@]4(C)[C@H]3CC[C@@]21C	5.6%	31.6µM*	111.6%	.	.	.
Cc1cccc(NC(=O)Oc2ccc(Cl)c3cccnc23)c1	.	.	.	-40.2%	-45.8%	2.0
COC[C@@H](NC(C)=O)C(=O)NCc1ccccc1	.	.	.	.	.	13.8
CC(=O)Nc1ccccc1C(=O)OCc1ccc(C(=O)c2ccccc2)cc1	0.2%	1.78µM*	-7.3%	-7.4%	-38.6%	-3.7
CNc1cc(Cl)c2nonc2c1[N+](=O)[O-]	9.7%	-33.7%	-1.3%	0.2%[15.4 µM]	-67.1%	-81.4*
Oc1c(Cl)cc(Cl)cc1CN1CCN(Cc2ccccc2)CC1	0.9%	-9.3%	2.2%	-29.6%	-13.9%[7.66 µM]	0.2
O=c1[nH]c2cc(Cl)ccc2n1C1CCNCC1	.	.	.	.	.	17.1
FC(F)(F)c1ccc2c(c1)ncn2C1CCN(Cc2nnnn2C2CCCCC2)CC1	-0.5%	-6.5%	-2.7%	28.4%	-13.4%	-74.2*
CCNC(=O)[C@H]1O[C@@H](n2cnc3c(N)ncnc32)[C@H](O)[C@@H]1O	1.26µM*	3.3%	4.1%	.	.	.
C#CC1(O)CCC2C3CCC4=C/C(=N/OCC(=O)NCC(=O)NC(C(=O)O)C(C)C)CC[C@]4(C)C3CC[C@@]21C (stereo partly specified)	-0.7%	1.6%	0.3%	-0.2%	?	-0.2
CCC(CC)(CNC(=O)CCCO)c1cccc(OC)c1	.	.	.	.	.	-5.2
O=C1C=CC2C3C(=O)N(c4ccccc4)C(=O)C3C1N2Cc1ccccc1 (stereo unspecified)	.	-14.1%	-3.3%	-8.8%	-51.3%	-108.4*
SMILES	RXFP1 agonist	gsp antag	S-ASM inh	gsp agonist	Integrin act MD	RXFP1 antag
O=C(c1sc2ccccc2c1Cl)N1CCC2(CC1)OCCO2	0.1%	4.5%	-2.7%	-4.9%	-0.2%	21.4
C[C@]12CC[C@H]3[C@@H](CC[C@@]45O[C@H]4C(O)=C(C#N)C[C@]35C)[C@H]1CC[C@H]2O	.	.	.	.	.	-22.3
C[C@H]1CNC(=O)c2c(C(=O)Nc3ccc(CNC(=O)OC(C)(C)C)cc3)ncn21	.	.	.	2.2%	8.91µM*	6.0
CC(C(=O)c1ccccc1)N(C)C (stereo unspecified)	.	.	.	.	.	1.8
CC(=O)c1ccc2c(c1)C1C(Cl)C(Sc3ccccc3[N+](=O)[O-])CC1C(c1ccccc1)N2 (stereo unspecified)	-8.5%	?	-11.2%	-1.3%	3.4%	-81.1*
COc1cc(CCN)c(OC)cc1Br	.	.	.	.	.	-5.7
O=c1[nH]c2ccccc2n1C1CCNCC1	.	.	.	.	.	17.5
COc1cccc(C2CC3C(=O)C=CC2N3Cc2ccccc2)c1 (stereo unspecified)	0.4%	14.1%	2.5%	1.5%	-25.5%	24.5
O=C1CN2CCOC2(c2ccccc2Cl)c2cc(Cl)ccc2N1 (stereo unspecified)	.	.	.	.	.	-8.2
Cc1ccc(-n2nc3c(N4CCC(C(=O)NCCc5ccccc5)CC4)nnc(C)c3c2C)cc1	?	.	.	.	.	-7.9
CC(=O)Nc1ccccc1C(=O)OCC(=O)c1ccc2ccccc2c1	0.3%	25.1µM*	-13.2%	-5.9%	13.7%	29.6

High-throughput results (PubChem BioAssay)
